From PubChem
In the library only some 4.3% were active in any assay of this set; here they are far more common.
FAS-TE inh: inhibitors of human fatty acid synthase thioesterase domain; P49327; recombinant FAS-TE, OMFH fluorogenic substrate, fluorescence endpoint; inhibition, % at 15 µM; 360,000 tested, 0.67% active;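 active = compounds whose normalised, plate-corrected inhibition of enzyme fluorescence in the single-dose primary screen is 50% or more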;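 also: 0% = DMSO with enzyme and 100% = substrate without enzyme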
ADAM17 inh: inhibits human ADAM17 | P78536 | recombinant ADAM17, EDANS/DABCYL FRET peptide cleavage | inhibition, % at 6.95 µM | 370,000 tested, 0.83% active;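 active = inhibition above the mean of compounds lying between control limits plus 3 SD, set per campaign, cut at about 8.5% in these data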;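 also: 0% = DMSO-only wells as the low control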
Target sequence (P78536 215-824 limits assumed): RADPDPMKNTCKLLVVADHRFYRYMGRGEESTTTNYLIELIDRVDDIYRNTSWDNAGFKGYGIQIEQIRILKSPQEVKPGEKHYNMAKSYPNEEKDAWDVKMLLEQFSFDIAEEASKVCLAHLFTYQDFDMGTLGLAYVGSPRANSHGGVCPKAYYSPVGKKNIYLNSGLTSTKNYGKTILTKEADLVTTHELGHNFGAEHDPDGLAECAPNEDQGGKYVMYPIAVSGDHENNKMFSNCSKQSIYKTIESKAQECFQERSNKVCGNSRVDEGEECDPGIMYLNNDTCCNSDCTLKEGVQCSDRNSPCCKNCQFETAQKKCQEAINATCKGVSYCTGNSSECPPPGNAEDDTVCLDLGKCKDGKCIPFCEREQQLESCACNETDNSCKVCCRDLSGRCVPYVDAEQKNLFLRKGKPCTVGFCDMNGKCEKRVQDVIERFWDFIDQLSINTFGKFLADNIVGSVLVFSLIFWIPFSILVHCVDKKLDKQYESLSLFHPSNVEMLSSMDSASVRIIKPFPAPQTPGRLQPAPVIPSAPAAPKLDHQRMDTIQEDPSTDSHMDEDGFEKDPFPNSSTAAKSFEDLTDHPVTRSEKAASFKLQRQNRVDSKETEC
HGIII-sPLA2 inh: Blocks human group III sPLA2 activity | Q9NZ20 | 370,000 tested, 0.56% active | AID 743126 | QFRET BODIPY PC-A2 liposome hydrolysis, fluorescence | inhibition, % at 12.2 µM;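 active = inhibition above mean plus 3 SD of compounds lying within the high and low control bounds, cut at about 19% in these data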;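 also: 0% = median of test compound wells and 100% = no enzyme DMSO wells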
NR3A LBD binder: modulators (binders) of human NR3A ligand-binding domain; 340,000 tested, 2.5% active; Tm shift relative to glycine control, % at 25 µM; NR3A LBD differential scanning fluorimetry, Tm shift; 0% = protein alone, 100% = glycine-bound protein;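 active = melting temperature shift of at least 10% of the positive control shift, at one fixed dose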
ADAM10 inh: ADAM10 inhibition, QFRET primary screen | recombinant ADAM10, EDANS/DABCYL FRET peptide cleavage, 3 h | inhibition, % at 7 µM | 370,000 tested, 0.62% active;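 active = inhibition above a per-campaign cutoff equal to the mean of compounds falling between control-based bounds plus 3 SD, cut at about 20% in these data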;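 also: 0% = DMSO wells while the 100% control is not disclosed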
sPLA2 confirm: human GIII-sPLA2 inhibition, confirmation | shares compounds with HGIII-sPLA2 inh | recombinant hGIII-sPLA2, BODIPY PC-A2 QFRET fluorescence | inhibition, % at 12.2 µM | 2,000 tested, 34% active;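 active = mean inhibition across triplicates above the hit cutoff set in the earlier primary screen, cut at about 19% in these data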;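 also: 0% = enzyme with DMSO and 100% = DMSO wells lacking enzyme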
BODIPY interf: 535nm fluorescence interference, HGIII-sPLA2 counter-screen; shares compounds with HGIII-sPLA2 inh; BODIPY FL product fluorescence interference, QFRET; inhibition, % at 12.2 µM; 2,000 tested, 8.5% active;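 active = average inhibition above the solvent-only control mean plus 3 SD, cut at about 6% in these data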;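 also: 0% = DMSO with substrate plus product and 100% = DMSO with substrate alone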
BODIPY interf DR: interferes with 535nm fluorescence in dose response counter-screen | shares compounds with HGIII-sPLA2 inh | BODIPY FL product fluorescence interference, cell-free | IC50, µM | 240 tested, under 10 active;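 active = IC50 at or below 10 µM; inactive = IC50 above 10 µM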
Active calls of the source: *; / = no result given.

SMILES	FAS-TE inh	ADAM17 inh	HGIII-sPLA2 inh	NR3A LBD binder	ADAM10 inh	sPLA2 confirm	BODIPY interf	others
Cc1ccc(-n2c(SCC(=O)Nc3ccccc3-c3ccccc3)nnc2-c2cnccn2)cc1	/	1	8	/	-8	/	/
CCn1cc(C(=O)Nc2sc(C)c(C)c2C(=O)OC)cn1	-6	-4	20*	5	-8	-3	-12
COc1cccc(NC(=O)Nc2c(-c3ccc(F)cc3)nc3ncccn23)c1	/	-66	0	/	-204	/	/
Cc1ccc(N2C(=O)C(c3c(C)[nH]n(-c4ccccc4)c3=O)(C(F)(F)F)C3=C2CC(C)(C)CC3=O)cc1 (configuration not stated)	-2	-1	-6	-5	2	/	/
O=C(CCc1ccccc1)N[C@H]1[C@@H](OC(=O)c2cnccn2)CCC[C@@]12C(=O)N(Cc1ccccc1)c1ccccc12	/	6	-4	/	5	/	/
COc1ccc(/C=C2\SC(=O)N(CC(=O)NNC(=O)c3ccccc3O)C2=O)cc1	14	0	11	-3	-1	/	/
Cc1onc(-c2ccccc2)c1C(=O)NC(=S)NNC(=O)c1ccccc1O	-6	2	42*	1	4	34*	1	BODIPY interf DR=>122
O=c1[nH]nc(SCCS(=O)(=O)c2ccc(F)cc2)n1-c1ccc2c(c1)OCCO2	1	-1	21*	-1	-5	5	-9
COc1ccc(N2CCCN(CC(=O)Nc3ccc(Cl)c(Cl)c3)CC2)cc1	/	4	15	/	4	/	/
COCCn1c(C)cc(C(=O)COC(=O)c2cncc(Br)c2)c1C	-2	-1	21*	-1	-16	6	-8
CSc1nc(N)c(C#N)c(-c2ccc(Cl)cc2)c1C#N	34	-5	22*	-3	-4	24*	-5
CC(Sc1ccc(Cl)cc1)C(=O)NNC(=O)c1ccccc1O (configuration not stated)	13	-8	23*	-1	-3	7	-3
CCCN(CCC)C(=O)c1oc2ccccc2c1NC(=O)Cc1cccc(OC)c1	16	-2	20*	-1	-9	-2	-19
CCn1cc(C2C3=C(CC(C)(C)CC3=O)N(c3ccc(C)cc3)C3=C2C(=O)CC(C)(C)C3)c(C)n1	-4	-6	20*	-1	-14	-3	-12
S=c1[nH]nc(COc2ccc(Cl)cc2)n1-c1ccccc1	-1	-4	21*	3	-7	34*	4	BODIPY interf DR=>122
Cc1sc(NC(=O)c2cc(-c3ccc(Cl)cc3)nc3ccccc23)c(C(N)=O)c1C	6	-3	0	-2	-11	/	/
O=C(Nc1csnn1)c1csnn1	-1	-4	20*	15*	-15	2	-6
CCCNC(=S)Nc1ccc(CC(=O)OC)cc1	-13	-6	24*	1	4	8	-5
O=C(c1ccc(Cl)cc1)C1CCN(c2ncnc3sccc23)CC1	/	0	-1	/	-1	/	/
Nc1ccc2c(c1)C(=O)c1cc(Cl)c(Cl)cc1-2	6	-5	31*	41*	-12	35*	14*
COc1cccc(CNC(=O)[C@H]2CCCN2C(=O)[C@H]2CCCN2C(=O)c2ccc(C)cc2)c1	/	-3	22*	/	-16	-2	-10
COc1cc2c(cc1NC(=O)c1ccc(C(C)(C)C)cc1)CCCC2	26	3	-1	1	-1	/	/
O=[N+]([O-])c1ccc(NC2CCCC2)cc1	3	1	0	2	8	/	/
CCOC(=O)[C@]12CCCC=C1N(CCCOC)C(=O)[C@@H]2CC(=O)NCc1ccccc1	/	-8	-1	/	-5	/	/
Cc1ccc2cc(CCNC(=O)c3cccc([N+](=O)[O-])c3)c(=O)[nH]c2c1C	10	1	22*	0	-12	-7	-17
SMILES	FAS-TE inh	ADAM17 inh	HGIII-sPLA2 inh	NR3A LBD binder	ADAM10 inh	sPLA2 confirm	BODIPY interf	others
Oc1ccccc1N=Nc1ccccc1O	8	2	36*	0	8	36*	5	BODIPY interf DR=>122
CC(C)(C)C(=O)c1c(N)[nH]c(C(=O)c2ccccc2)c1-c1ccccc1	/	-2	14	/	-3	/	/
c1csc(-c2nnc(NC3CCCCC3)c3ccccc23)c1	6	-25	21*	-5	-56	0	-11
CCOC(=O)c1c(C)[nH]c(C(=O)OCC(=O)Nc2ccc(Cl)cn2)c1C	0	-5	1	1	6	/	/
Cc1ccc(Cn2cccc2C2=NC(C)CO2)cc1 (configuration not stated)	-1	5	21*	1	11	-6	-9
CCN1CCN(/C=N/c2nc(C)cs2)CC1	-4	5	94*	5	19	6	-3
Cc1cccc(-c2cccc3c4c([nH]c23)[C@@H]2C[C@H](N(C)C(=O)Nc3ccccc3C)[C@H]([C@H](C)O)C(=O)N2CC4)c1	/	-9	-26	/	-31	/	/
Cc1nn(-c2ccccc2)c(C)c1C(=O)OCC(=O)N(C)C1CCS(=O)(=O)C1 (configuration not stated)	-7	-7	20*	4	-11	-1	-8
Clc1ccccc1/C=N/N1CCN(Cc2ccccc2)CC1	12	1	0	2	2	/	/
COc1ccccc1N1CCN(c2ccc([N+](=O)[O-])cc2Cl)CC1	36	3	20*	1	-2	12	-9
NNC(=O)c1nc[nH]c1C(=O)Nc1ccccc1	-6	8	27*	1	11	7	-3
CSc1ccccc1NC(=O)COC(=O)c1ccccc1Cc1ccccc1	40	4	-23	2	6	/	/
COc1ccc2nc(/N=C(\N)NC(=O)C(C)(C)C)nc(C)c2c1	-108	-76	0	-3	-221	/	/
CC(C)NC(=O)Nc1ccc2c(c1)C(=O)N([C@H](C)CO)C[C@H](C)[C@@H](CN(C)S(=O)(=O)c1ccccc1)O2	-3	1	-3	0	11	/	/
COc1cccc(OCC(=O)NNC(=O)c2ccc3ccccc3c2O)c1	5	-150	36*	-6	-428	33*	3	BODIPY interf DR=>122
Cc1cc(Br)cc(/C=N/NC(=O)c2ccc3c(c2)OCO3)c1O	10	-5	36*	6	-4	40*	2	BODIPY interf DR=>122
COc1ccc(OC)c(S(=O)(=O)N2CCCCC2C(=O)N2CCN(c3ccc(F)cc3)CC2)c1 (configuration not stated)	/	0	-5	/	1	/	/
COc1ccccc1CN[C@@H]1CC[C@@]23CCCN2C(=O)CCC[C@H]3C1	/	-7	8	/	-10	/	/
O=C(c1cccc(NS(=O)(=O)c2ccc(F)c(F)c2)c1)N1CCCCC1	-4	-2	-13	1	-3	/	/
O=C(CCn1nc(-c2ccccc2)ccc1=O)N1CCN(c2ccccc2)CC1	-3	-4	-1	1	-4	/	/
